The values below come from PubChem BioAssay (EPA / NIEHS).

Usually AC50 stands for the concentration giving half of the maximal activity seen.

Test [1] concerns the target Retinoic acid receptor alpha (Homo sapiens) (UniProt P10276). In words: ATG_DR5_RAR_CIS: Attagene CIS-FACTORIAL HepG2 Assay for human Retinoic Acid Receptor Alpha (RARE), DR5 submotif (AID 2282934; active = hit-call score of the fitted dose curve at least 0.9, where 1 is the maximum; inactive = score below 0.9;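 for AC50: reporter responds to endogenous RAR alpha beta and gamma in HepG2 not RARA alone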). The note with it: HepG2 Attagene cis-factorial RARE DR5 reporter, mRNA; actives raise or lower the signal. Put shortly:
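Reporter transcripts from a DR5-regulated unit, measured via RT-PCR plus capillary electrophoresis, reflect endogenous RAR activity in transiently transfected human HepG2 liver cells. Exposure lasted 24 h; gain or loss of signal scored against DMSO.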

Test [2] has as its target Bile acid receptor (Homo sapiens) (UniProt Q96RI1). In words: ATG_IR1_CIS: Attagene CIS-FACTORIAL HepG2 Assay for human Nuclear Receptor Subfamily 1 Group H Member 4 (NR1H4), IR1 submotif (AID 2282946; active = hit-call score of the fitted dose curve at least 0.9, where 1 is the maximum; inactive = score below 0.9). Particulars: IR1 reporter transcription, actives raise or lower the signal. The method, boiled down:
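HepG2 cells transiently transfected with multiplexed cis-element reporter units read endogenous transcription factor activity. After 24 h compound exposure, reporter mRNA was quantified by RT-PCR, fluorescent labelling, HpaI digestion and capillary electrophoresis; bidirectional fitting versus DMSO baseline.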

The nature of test [3]: ATG_PBREM_CIS: Attagene CIS-FACTORIAL HepG2 Assay for human Phenobarbital-responsive Enhancer Module (PBREM) (AID 2282955; active = hit-call score of the fitted dose curve at least 0.9, where 1 is the maximum; inactive = score below 0.9). Particulars: HepG2 PBREM cis-reporter, Attagene multiplexed transcription; actives raise or lower the signal. Put shortly: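 HepG2 cells transiently transfected with multiple cis-regulated reporter transcription units; endogenous factor activity at the PBREM element measured as reporter mRNA 24 h after dosing, via RT-PCR and capillary electrophoresis of fluorescent fragments; bidirectional fitting versus DMSO.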

The target in test [4] is Glucocorticoid receptor (Homo sapiens) (UniProt P04150). In words: ATG_GR_TRANS: Attagene TRANS-FACTORIAL HepG2 Assay for human Glucocorticoid Receptor (GR) (AID 2282978).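 Note: activators score as hits since higher reporter transcript over DMSO is fitted.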 Particulars: HepG2 Attagene TRANS GR reporter, mRNA transcription. The method, boiled down: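 HepG2 cells transiently transfected with multiplexed reporter units in which chimeric NR-GAL4 proteins drive GAL4-UAS reporters; 24 h compound exposure. Reporter mRNA measured by RT-PCR, 6-FAM labelling, HpaI digestion and capillary electrophoresis; gain-of-signal fitted versus DMSO.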

The target in test [5] is Oxysterols receptor LXR-alpha (Homo sapiens) (UniProt Q13133). In words: ATG_LXRa_TRANS: Attagene TRANS-FACTORIAL HepG2 Assay for human Liver X Receptor alpha (LXRa) (AID 2282980). The note with it: HepG2 Attagene TRANS reporter, LXRa transactivation. The method, boiled down:
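Transfect HepG2 with GAL4-UAS multiplex reporter constructs (TRANS format, chimeric receptor-GAL4); treat 24 h; extract RNA, reverse-transcribe, PCR-amplify, FAM-label, HpaI-digest; resolve fragments by capillary electrophoresis. Upward response vs DMSO.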

The target in test [6] is Nuclear receptor subfamily 4 group A member 2 (Homo sapiens) (UniProt P43354). Put plainly: ATG_NURR1_TRANS: Attagene TRANS-FACTORIAL HepG2 Assay for human Nuclear Receptor Related Protein 1 (NURR1) (AID 2282985). The note with it: HepG2 Attagene TRANS reporter, mRNA readout. The method, boiled down:
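Reporter transcript induction, measured by RT-PCR with fluorescent labelling, HpaI digestion and capillary electrophoresis, after 24 hr dosing of human HepG2 cells transiently expressing an exogenous NR-Gal4 fusion with GAL4-UAS-driven reporters; DMSO as baseline.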

Test [7] deals with human Thyroid Receptor alpha (THRa1), THRA (gene 7067) (UniProt P10827). In words: ATG_THRa1_TRANS: Attagene TRANS-FACTORIAL HepG2 Assay for human Thyroid Receptor alpha (THRa1) (AID 2283014). The method, boiled down: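 Reporter transcript induction, read by capillary electrophoresis of 6-FAM-labelled RT-PCR products, reflects activity of a transfected THRa1-Gal4 fusion in HepG2 liver cells. Cells were dosed for 24 h; activity was fitted in the positive direction against DMSO.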

The target of test [8] is human Vitamin D Receptor (VDR), VDR (gene 7421) (UniProt P11473). Put plainly: ATG_VDR_TRANS: Attagene TRANS-FACTORIAL HepG2 Assay for human Vitamin D Receptor (VDR) (AID 2283022). Put shortly: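 Steps: transfect HepG2 with GAL4-UAS-driven reporter constructs; dose compounds 24 h; isolate RNA, reverse-transcribe, PCR-amplify with 6-FAM-labelled primer extension and HpaI digestion; quantify fragments by capillary electrophoresis relative to DMSO.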

Test [9] in a line: TOX21_p53_BLA_p2_viability: Viability Assessment in the Tox21 HCT-116 p53 Agonism Beta-lactamase Assay, Phase 2 (AID 2283591).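 Note: compound exposure lasted 16 h at 37 °C; actives lower the ATP signal meaning cytotoxicity.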 Put shortly:
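Cytotoxicity readout: CellTiter-Glo ATP luminescence, 30 min at room temperature, after the beta-lactamase read. Cells were HCT116 exposed 16 h at 37C to compounds pin-transferred at 217-fold dilution from DMSO stocks.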

Test [10] is described as follows: TOX21_p53_BLA_p3_viability: Viability Assessment in the Tox21 HCT-116 p53 Agonism Beta-lactamase Assay, Phase 3 (AID 2283593).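 Note: cells exposed to compound for 16 h before reading.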 Put shortly: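 Cellular ATP was quantified by CellTiter-Glo luminescence, read after 30 min at room temperature. Beforehand, HCT116 cells (4000/well) received compound 5 h post-seeding, 217-fold diluted from DMSO, then incubated 16 h at 37C.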

A short description of test [11]: TOX21_p53_BLA_p4_viability: Viability Assessment in the Tox21 HCT-116 p53 Agonism Beta-lactamase Assay, Phase 4 (AID 2283597).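 Note: hits lower the luminescence signal meaning cytotoxicity.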 Put shortly: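 Readout: ATP luminescence (CellTiter-Glo), measured 30 min after reagent addition at RT. The reagent followed a 2 h CCF4-AM incubation, and the cells had been exposed to compound for 16 h at 37C.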
Test [12] in a line: ATG_GAL4_TRANS: Attagene TRANS-FACTORIAL HepG2 Assay for GAL4 (Internal Marker) (AID 2282976). The note with it: HepG2 Attagene TRANS GAL4 internal marker reporter. The method, boiled down:
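First, HepG2 cells were transfected with reporter units under GAL4-UAS control. Next, they were treated with chemical for 24 h. Finally, RNA was reverse-transcribed, PCR-amplified, FAM-labelled and resolved by capillary electrophoresis, with induction scored against DMSO.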

Test [13] deals with Oxysterols receptor LXR-beta (Homo sapiens) (UniProt P55055). In words: ATG_LXRb_TRANS: Attagene TRANS-FACTORIAL HepG2 Assay for human Liver X Receptor beta (LXRb) (AID 2282981). The note with it: HepG2 Attagene TRANS GAL4-LXRb reporter, mRNA. Put shortly:
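After 24 h chemical treatment of transfected HepG2 cells carrying exogenous NR-Gal4 chimeras, reporter mRNA was quantified by fluorescent RT-PCR and capillary electrophoresis; activity taken as increase over DMSO controls.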

Test [14] addresses human Peroxisome Proliferator-activated Receptor delta (PPARd), PPARD (gene 5467) (UniProt Q03181). In words: ATG_PPARd_TRANS: Attagene TRANS-FACTORIAL HepG2 Assay for human Peroxisome Proliferator-activated Receptor delta (PPARd) (AID 2283002). The method, boiled down: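 Read-out is induced reporter mRNA, quantified by RT-PCR with fluorescent labelling and capillary electrophoresis after 24 h dosing. Cells are HepG2 transiently carrying multiple GAL4-UAS reporter units driven by exogenous NR-GAL4 chimeras; DMSO serves as baseline.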

The nature of test [15]: ATG_M_32_TRANS: Attagene TRANS-FACTORIAL HepG2 Assay for M32 Transcription Factor (Internal Marker) (AID 2282984).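 Note: transcript level of a background control reporter unit measured by RT-PCR and capillary electrophoresis.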 The note with it: HepG2 Attagene TRANS M32 internal marker reporter. Put shortly: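 Internal background reporter in transfected HepG2: after 24 h chemical exposure, RNA reverse-transcribed, reporter cDNA amplified, fluorescently labelled and HpaI-cut, then sized by capillary electrophoresis. Gain of signal fitted against DMSO control.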

A short description of test [16]: CCTE_Harrill_HTTr_Apoptosis_MCF7: CCTE's 6-hour Apoptosis Assessment for the High-Throughput Transcriptomics (HTTr) Platform, in MCF-7 cells cultured in DMEM + 10% fetal bovine serum, Harrill Lab (AID 2284011; active = hit-call score of the fitted dose curve at least 0.9, where 1 is the maximum; inactive = score below 0.9). Put shortly:
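MCF-7 (DMEM + 10% FBS), 384-well; 8-pt dilution series, 6 h chemical exposure; caspase-3/7 activation via CellEvent Caspase 3/7 Green, HCI; bidirectional fit vs DMSO.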

For test [17], the target named is Peroxisome proliferator-activated receptor gamma (Homo sapiens) (UniProt P37231). In words: ATG_PPARg_TRANS: Attagene TRANS-FACTORIAL HepG2 Assay for human Peroxisome Proliferator-activated Receptor-gamma (PPARg) (AID 2283007). Put shortly:
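HepG2 cells transiently transfected with multiplexed GAL4-UAS reporter units and exogenous chimeric NR-Gal4 proteins; reporter mRNA quantified after 24 h compound exposure by RT-PCR, fluorescent labelling, HpaI digestion and capillary electrophoresis; gain-of-signal fitted versus DMSO baseline.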

The target in test [18] is human RAR-related Orphan Receptor beta (RORb), RORB (gene 6096) (UniProt Q92753). Put plainly: ATG_RORb_TRANS: Attagene TRANS-FACTORIAL HepG2 Assay for human RAR-related Orphan Receptor beta (RORb) (AID 2283010). Put shortly: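 Transfect HepG2 with multiple GAL4-UAS reporter transcription units; dose chemicals for 24 h; isolate RNA, reverse-transcribe and PCR-amplify reporter sequences; label, digest and resolve fragments by capillary electrophoresis; fit increases relative to DMSO.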

The target in test [19] is Nuclear receptor subfamily 1 group I member 3 (Homo sapiens) (UniProt Q14994). Put plainly: ATG_CAR_TRANS: Attagene TRANS-FACTORIAL HepG2 Assay for human Constitutive Androstane Receptor (CAR) (AID 2282969).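 Note: activators raise reporter mRNA above DMSO so AC50 marks induction.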 Particulars: HepG2 Attagene TRANS-FACTORIAL CAR reporter. The method, boiled down:
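Signal is reporter mRNA induction relative to DMSO, measured 24 h after dosing by RT-PCR with fluorescent primer extension and capillary electrophoresis. Human HepG2 liver cells carried transiently transfected chimeric NR-Gal4/GAL4-UAS reporter constructs.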

For test [20], the target named is human Peroxisome Proliferator-activated Receptor alpha (PPARa), PPARA (gene 5465) (UniProt Q07869). In words: ATG_PPARa_TRANS: Attagene TRANS-FACTORIAL HepG2 Assay for human Peroxisome Proliferator-activated Receptor alpha (PPARa) (AID 2283001). The method, boiled down: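 Reporter transcripts quantified by RT-PCR plus capillary electrophoresis after 24 h treatment, fitted upward relative to DMSO. Cells: human HepG2 transiently carrying multiple GAL4-UAS reporter units driven by NR-Gal4 chimeras.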

Inconclusive results are not listed. A structure can be active in one record and inactive in another. Activity calls are given as the source filed them. Rule for the calls, unless noted: active = hit-call score of the fitted dose curve at least 0.9, where 1 is the maximum; inconclusive = response in the unintended direction; inactive = score below 0.9.

Chain of Bile acid receptor (Homo sapiens) (Q96RI1 whole entry, looked up): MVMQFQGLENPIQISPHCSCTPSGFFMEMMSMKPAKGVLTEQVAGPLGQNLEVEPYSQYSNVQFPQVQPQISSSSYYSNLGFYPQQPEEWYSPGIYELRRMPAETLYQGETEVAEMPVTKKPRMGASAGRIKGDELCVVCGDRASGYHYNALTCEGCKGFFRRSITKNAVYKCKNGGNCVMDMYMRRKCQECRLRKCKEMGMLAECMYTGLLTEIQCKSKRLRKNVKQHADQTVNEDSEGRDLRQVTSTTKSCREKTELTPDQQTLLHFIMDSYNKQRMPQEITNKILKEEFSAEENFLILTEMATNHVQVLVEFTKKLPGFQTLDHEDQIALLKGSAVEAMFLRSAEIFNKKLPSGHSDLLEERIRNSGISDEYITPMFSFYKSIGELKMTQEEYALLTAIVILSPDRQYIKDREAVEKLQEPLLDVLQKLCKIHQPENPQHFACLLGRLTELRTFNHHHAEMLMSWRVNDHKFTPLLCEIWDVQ
Chain of Peroxisome proliferator-activated receptor gamma (Homo sapiens) (P37231 whole entry, looked up, the tested form may be a part): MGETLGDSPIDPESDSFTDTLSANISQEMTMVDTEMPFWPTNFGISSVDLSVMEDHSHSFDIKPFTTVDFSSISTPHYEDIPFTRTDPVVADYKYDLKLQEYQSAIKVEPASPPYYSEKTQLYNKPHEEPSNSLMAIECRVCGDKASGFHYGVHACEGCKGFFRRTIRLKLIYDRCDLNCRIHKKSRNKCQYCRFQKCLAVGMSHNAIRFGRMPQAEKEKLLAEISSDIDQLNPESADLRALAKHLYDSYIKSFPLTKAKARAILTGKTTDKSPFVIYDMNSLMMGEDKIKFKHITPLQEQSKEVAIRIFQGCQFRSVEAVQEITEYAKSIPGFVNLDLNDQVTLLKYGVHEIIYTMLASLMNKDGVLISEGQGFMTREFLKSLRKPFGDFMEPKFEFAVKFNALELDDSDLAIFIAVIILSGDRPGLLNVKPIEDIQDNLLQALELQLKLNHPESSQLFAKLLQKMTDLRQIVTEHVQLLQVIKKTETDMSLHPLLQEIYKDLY
Chain of human Peroxisome Proliferator-activated Receptor delta (PPARd), PPARD (gene 5467) (Q03181 whole entry, looked up, the tested form may be a part): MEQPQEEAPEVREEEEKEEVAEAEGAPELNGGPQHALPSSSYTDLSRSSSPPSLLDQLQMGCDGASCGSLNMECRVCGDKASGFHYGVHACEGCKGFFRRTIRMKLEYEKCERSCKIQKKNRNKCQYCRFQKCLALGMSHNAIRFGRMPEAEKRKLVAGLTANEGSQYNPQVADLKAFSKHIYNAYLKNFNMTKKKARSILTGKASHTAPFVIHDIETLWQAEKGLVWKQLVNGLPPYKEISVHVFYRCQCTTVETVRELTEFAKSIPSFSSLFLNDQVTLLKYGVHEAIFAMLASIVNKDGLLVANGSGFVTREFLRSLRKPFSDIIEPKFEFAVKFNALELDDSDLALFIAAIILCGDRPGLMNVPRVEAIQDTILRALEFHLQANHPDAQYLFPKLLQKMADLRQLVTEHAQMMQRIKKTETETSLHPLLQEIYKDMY
Chain of Nuclear receptor subfamily 1 group I member 3 (Homo sapiens) (Q14994 whole entry, looked up, the tested form may be a part): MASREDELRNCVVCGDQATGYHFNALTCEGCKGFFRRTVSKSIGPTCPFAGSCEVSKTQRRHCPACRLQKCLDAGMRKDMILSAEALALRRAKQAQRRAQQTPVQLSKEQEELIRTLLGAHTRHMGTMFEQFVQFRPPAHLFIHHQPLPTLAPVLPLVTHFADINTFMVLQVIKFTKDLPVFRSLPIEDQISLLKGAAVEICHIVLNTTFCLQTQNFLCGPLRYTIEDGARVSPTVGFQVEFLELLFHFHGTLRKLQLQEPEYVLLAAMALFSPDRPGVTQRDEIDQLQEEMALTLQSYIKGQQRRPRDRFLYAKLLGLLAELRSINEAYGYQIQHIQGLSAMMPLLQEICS
Chain of Nuclear receptor subfamily 4 group A member 2 (Homo sapiens) (P43354 whole entry, looked up, the tested form may be a part): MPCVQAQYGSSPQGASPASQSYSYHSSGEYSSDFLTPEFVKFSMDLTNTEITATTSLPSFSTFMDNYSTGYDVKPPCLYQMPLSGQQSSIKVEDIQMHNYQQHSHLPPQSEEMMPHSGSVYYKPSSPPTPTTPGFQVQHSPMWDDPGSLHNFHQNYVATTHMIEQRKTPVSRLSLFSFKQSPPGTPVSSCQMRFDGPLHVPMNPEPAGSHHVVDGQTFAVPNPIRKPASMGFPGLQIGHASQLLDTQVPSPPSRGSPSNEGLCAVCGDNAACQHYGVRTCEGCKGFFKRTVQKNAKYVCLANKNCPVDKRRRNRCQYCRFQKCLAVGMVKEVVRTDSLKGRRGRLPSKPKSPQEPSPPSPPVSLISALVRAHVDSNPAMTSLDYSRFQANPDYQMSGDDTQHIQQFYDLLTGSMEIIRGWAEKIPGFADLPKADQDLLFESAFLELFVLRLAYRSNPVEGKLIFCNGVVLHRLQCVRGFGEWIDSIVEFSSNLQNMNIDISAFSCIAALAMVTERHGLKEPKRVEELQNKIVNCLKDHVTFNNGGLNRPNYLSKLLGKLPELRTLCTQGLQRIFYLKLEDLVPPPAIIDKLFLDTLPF
Chain of human Vitamin D Receptor (VDR), VDR (gene 7421) (P11473 whole entry, looked up, the tested form may be a part): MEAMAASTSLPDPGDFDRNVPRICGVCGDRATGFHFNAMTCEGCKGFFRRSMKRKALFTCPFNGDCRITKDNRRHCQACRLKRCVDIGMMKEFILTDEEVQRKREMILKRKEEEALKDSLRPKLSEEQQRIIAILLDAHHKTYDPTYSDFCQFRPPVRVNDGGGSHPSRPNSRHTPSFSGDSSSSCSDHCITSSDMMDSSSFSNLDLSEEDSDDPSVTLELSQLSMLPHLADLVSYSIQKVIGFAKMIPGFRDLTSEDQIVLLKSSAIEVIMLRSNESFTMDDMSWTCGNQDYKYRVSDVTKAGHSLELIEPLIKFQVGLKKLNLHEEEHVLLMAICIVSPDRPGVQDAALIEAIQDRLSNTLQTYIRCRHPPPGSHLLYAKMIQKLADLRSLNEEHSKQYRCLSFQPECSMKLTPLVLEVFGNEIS
Chain of human Peroxisome Proliferator-activated Receptor alpha (PPARa), PPARA (gene 5465) (Q07869 whole entry, looked up, the tested form may be a part): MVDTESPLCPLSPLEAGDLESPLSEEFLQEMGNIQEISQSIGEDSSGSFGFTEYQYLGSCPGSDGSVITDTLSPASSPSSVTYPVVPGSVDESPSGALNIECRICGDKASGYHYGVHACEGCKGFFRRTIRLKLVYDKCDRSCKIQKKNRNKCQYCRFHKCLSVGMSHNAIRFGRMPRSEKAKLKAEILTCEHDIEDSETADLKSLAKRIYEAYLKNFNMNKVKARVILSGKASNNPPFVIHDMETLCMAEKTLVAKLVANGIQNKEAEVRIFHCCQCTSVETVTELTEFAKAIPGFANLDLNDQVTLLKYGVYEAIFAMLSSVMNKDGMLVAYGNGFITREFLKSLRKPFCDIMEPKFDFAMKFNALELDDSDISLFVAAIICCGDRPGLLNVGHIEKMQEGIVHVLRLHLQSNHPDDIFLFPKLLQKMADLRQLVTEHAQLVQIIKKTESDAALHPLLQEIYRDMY
Chain of Retinoic acid receptor alpha (Homo sapiens) (P10276 whole entry, looked up): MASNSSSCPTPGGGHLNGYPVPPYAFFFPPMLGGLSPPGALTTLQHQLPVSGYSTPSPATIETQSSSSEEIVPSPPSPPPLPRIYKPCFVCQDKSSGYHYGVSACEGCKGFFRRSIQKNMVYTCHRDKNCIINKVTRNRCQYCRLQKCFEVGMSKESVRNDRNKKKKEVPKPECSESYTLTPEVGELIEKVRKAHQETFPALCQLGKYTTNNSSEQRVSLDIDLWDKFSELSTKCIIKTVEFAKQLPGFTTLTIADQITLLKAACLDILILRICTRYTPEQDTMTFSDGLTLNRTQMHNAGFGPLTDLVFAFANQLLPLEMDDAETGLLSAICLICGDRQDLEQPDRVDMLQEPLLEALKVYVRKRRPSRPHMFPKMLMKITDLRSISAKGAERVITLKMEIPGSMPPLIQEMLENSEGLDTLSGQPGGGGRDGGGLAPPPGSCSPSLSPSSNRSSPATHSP
Chain of Glucocorticoid receptor (Homo sapiens) (P04150 whole entry, looked up, the tested form may be a part): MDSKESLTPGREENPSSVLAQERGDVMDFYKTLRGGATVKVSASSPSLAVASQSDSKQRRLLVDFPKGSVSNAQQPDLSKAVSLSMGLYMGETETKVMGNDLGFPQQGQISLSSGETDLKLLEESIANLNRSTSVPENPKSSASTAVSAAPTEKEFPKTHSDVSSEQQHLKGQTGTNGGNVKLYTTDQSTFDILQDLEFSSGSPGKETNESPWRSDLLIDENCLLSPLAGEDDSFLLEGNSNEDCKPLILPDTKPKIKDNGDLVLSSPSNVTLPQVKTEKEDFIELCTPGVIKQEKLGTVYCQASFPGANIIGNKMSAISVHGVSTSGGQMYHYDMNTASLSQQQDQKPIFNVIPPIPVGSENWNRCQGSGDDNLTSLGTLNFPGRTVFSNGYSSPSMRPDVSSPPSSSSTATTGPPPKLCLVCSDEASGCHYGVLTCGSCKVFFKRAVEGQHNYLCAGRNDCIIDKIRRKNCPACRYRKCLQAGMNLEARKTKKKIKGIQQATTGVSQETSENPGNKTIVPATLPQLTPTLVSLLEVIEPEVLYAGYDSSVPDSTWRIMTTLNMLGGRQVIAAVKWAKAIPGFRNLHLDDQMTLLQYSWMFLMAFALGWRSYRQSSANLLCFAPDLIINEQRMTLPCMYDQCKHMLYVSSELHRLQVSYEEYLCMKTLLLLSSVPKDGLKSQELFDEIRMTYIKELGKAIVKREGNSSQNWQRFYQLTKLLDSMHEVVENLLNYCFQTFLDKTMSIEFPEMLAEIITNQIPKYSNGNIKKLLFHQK
Chain of human RAR-related Orphan Receptor beta (RORb), RORB (gene 6096) (Q92753 whole entry, looked up, the tested form may be a part): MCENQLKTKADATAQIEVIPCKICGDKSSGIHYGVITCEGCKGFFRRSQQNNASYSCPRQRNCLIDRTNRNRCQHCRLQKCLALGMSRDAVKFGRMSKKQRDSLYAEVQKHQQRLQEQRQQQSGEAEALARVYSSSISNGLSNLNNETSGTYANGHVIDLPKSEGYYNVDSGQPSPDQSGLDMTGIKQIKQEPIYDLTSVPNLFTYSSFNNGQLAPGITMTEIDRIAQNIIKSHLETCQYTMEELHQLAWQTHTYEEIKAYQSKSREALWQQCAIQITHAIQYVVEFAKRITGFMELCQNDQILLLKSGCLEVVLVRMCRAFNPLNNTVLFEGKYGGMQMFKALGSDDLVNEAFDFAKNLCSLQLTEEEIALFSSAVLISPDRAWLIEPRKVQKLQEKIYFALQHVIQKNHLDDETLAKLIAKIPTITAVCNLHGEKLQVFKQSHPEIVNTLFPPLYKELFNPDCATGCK

On to `Nc1ccccc1C(=O)Oc1ccc2ccccc2c1`, for which the AC50 in test [1] is 173 µM (active); in test [2], 26.1 µM (active); in test [9], 85.3 µM (active). Moreover, the result in test [3], in [4], in test [5], in test [6], in test [7] and in [8] was inactive. The result in test [10] and in test [11] was inactive.

For `BrCBr`, the call in test [12], in test [4], in [5], in test [13], in test [6] and in test [14] was inactive. In addition, the molecule was called inactive in test [7], in [9], in test [10] and in [11].

Regarding `c1cc(OCC2CO2)ccc1Cc1ccc(OCC2CO2)cc1` (centres undefined), the call in test [1], in test [4], in [13], in [15], in test [6] and in test [8] was inactive. Moreover, the call in test [9], in test [10], in test [11] and in test [16] was inactive. The AC50 in test [2] was 37.4 µM (active); in test [10], 87.4 µM (active).

Regarding `Cc1ncc(C[n+]2csc(CCO)c2C)c(N)n1`, the molecule was classed as inactive in [1], in test [3], in [12], in test [13], in test [6] and in [17]. Moreover, the result in test [18], in [9] and in [10] was inactive.

With `CC(C)CCCCCCCOP(=O)(Oc1ccccc1)Oc1ccccc1`, the molecule was called inactive in test [2], in test [19], in test [12], in test [4], in test [13] and in [14]. For the same molecule, the outcome in test [8], in [9], in [10] and in test [11] was inactive. Also, the AC50 in [6] is 26.6 µM (active); in test [17], 7.95 µM (active).

As for `C=CC(=O)OC`, the result in test [1], in test [2], in [3], in test [19], in test [12] and in test [13] was inactive. Moreover, the outcome in [6], in [20], in test [7], in test [8], in [9] and in test [10] was inactive.

As to `COC(=O)c1ccccc1S(=O)(=O)NC(=O)Nc1nc(C)cc(C)n1`, the molecule was classed as inactive in test [1], in [4], in test [5], in [15], in test [6] and in [20]. The call in test [17], in test [18], in test [8] and in [16] was inactive.

Regarding `C=CCO`, the outcome in test [3], in [4], in test [15], in [20], in [14] and in [10] was inactive.

Take `O=C(O)CCCc1ccc(N(CCCl)CCCl)cc1`: the result in test [2], in test [12], in test [15], in [6], in [20] and in test [14] was inactive. Moreover, the molecule was classed as inactive in test [18], in test [10], in test [11] and in test [16].

On to `CNC(=N[N+](=O)[O-])NCC1CCOC1` (centres undefined), for which the call in [2], in [3], in test [12], in test [4], in test [15] and in test [18] was inactive. Also, the outcome in test [11] and in test [16] was inactive.

With `CC(C)(O)C#N`, the outcome in [1], in [2], in test [3], in [19], in test [5] and in test [15] was inactive. For the same molecule, the outcome in test [6], in test [20], in test [8], in test [9], in test [10] and in [11] was inactive. Besides, the result in test [16] was inactive.

On to `COc1ncc(F)c2nc(S(=O)(=O)Nc3c(F)cccc3F)nn12`, for which the result in test [3], in test [12], in test [4], in test [5], in test [6] and in test [16] was inactive.
